These results are taken from the OligoGym collection.

What all share (test): pooled miR-30 sensor sort-seq; sequence = guide strand
Settings in all cases: shRNA

In experiment [1] the target is HMGN1.
Experiment [2] addresses HLA-DRA.
The target in experiment [3] is HMGB2.
For experiment [4], the target named is HMOX1.
Experiment [5] has as its target HS6ST1.
Experiment [6] concerns the target IKBKAP.
Experiment [7] concerns the target IL7.
Experiment [8] addresses IPO9.
The target of experiment [9] is ITFG1.
The target of experiment [10] is JAM3.
For experiment [11], the target named is KCND2.
The target in experiment [12] is KCNK6.
For experiment [13], the target named is KCNRG.
For experiment [14], the target named is KHDRBS3.
Experiment [15] concerns the target KIF25.
The target of experiment [16] is KLF15.
Experiment [17] addresses KIR2DL5B.
For experiment [18], the target named is KLC3.
Experiment [19] deals with KLF14.
Note: reference of the scale not given here.

TTTAGCTGACAACCGCGCCGAT came in with a sensor-assay potency score (higher = more potent) in [1] of -0.654.
Sequence AGACTGTCTCTGACACTCCTGT registered a sensor-assay potency score (higher = more potent) in [2] of -1.07.
As for TTTAGCTTAGCTGCTTTCTGTT, the sensor-assay potency score (higher = more potent) in [3] is -0.377.
Consider TTCTTGGTTAGCCACTTCGGCC, for which the sensor-assay potency score (higher = more potent) in experiment [1] was -1.77.
For TTCTGGTTCGTTCTTCTTCTTT, the sensor-assay potency score (higher = more potent) in experiment [3] was -0.774.
TTGATAAAAATATTCCTCTGGA came in with a sensor-assay potency score (higher = more potent) in [1] of 0.157.
As for TTCTTCTTGTGCTCTTCCCGGC, the sensor-assay potency score (higher = more potent) in experiment [3] was -0.526.
TACCAAAAAATAAACAACCAGC came in with a sensor-assay potency score (higher = more potent) in [1] of -1.01.
On the same count and under the same terms, the result for TAGGATATAAAAACTAACCCCC reads -0.107.
As for TAGAGCTGCTTGAACTTGGTGG, the sensor-assay potency score (higher = more potent) in [4] came to 0.136.
Sequence TTCAAACTTCGACTTCTCCTTT yielded a sensor-assay potency score (higher = more potent) in [3] of 0.655.
Same read-out and setting: the value for TTTCTTCTTGTGCTCTTCCCGG was -1.12.
Regarding TTCTGCTGCATTGCTTTTGCGC, in experiment [2], the sensor-assay potency score (higher = more potent) is -0.581.
TATAAAAACAACAGAACACAAC had a sensor-assay potency score (higher = more potent) in experiment [4] of -1.08.
TTAGCTTAGCTGCTTTCTGTTC: the sensor-assay potency score (higher = more potent) in [3] was -0.873.
TTGGTTAGCCACTTCGGCCTGT: in experiment [1], the sensor-assay potency score (higher = more potent) is 0.684.
Take TTGGTGAGGGACACACTCCCGG: in [5], the sensor-assay potency score (higher = more potent) was -0.875.
With TTCTATAATATCCAGTCTGTTA, the sensor-assay potency score (higher = more potent) in [6] is -1.24.
Sequence TAGCATCACAGATATGTCTTTT had a sensor-assay potency score (higher = more potent) in experiment [7] of -0.445.
TTATCGATTCTCTCAACCCATT: the sensor-assay potency score (higher = more potent) in experiment [8] is -1.16.
For the sequence TTCGTATAGATTTTTCTCCAGA, the sensor-assay potency score (higher = more potent) in experiment [9] is -0.843.
Still for that read-out and setting: the result for TTTTTCTCTATCATCTGCTTTC reads -0.602.
For TAAAGGGCTGAGTCTCTCCGTG, in experiment [10], the sensor-assay potency score (higher = more potent) was -0.394.
Still for that read-out and setting: the value for TTATTGTTGATGAAGTAGCCAC was -0.389.
Take TTGTATACTACCTTGATGGCTT: in experiment [11], the sensor-assay potency score (higher = more potent) is 0.674.
The same measure, in the same setting: the value for TTTGTCTGCTCGTTGATTCTGG was -0.31.
TCGGAGCCTGGCTTCGTGCGGC registered a sensor-assay potency score (higher = more potent) in experiment [12] of -0.634.
In experiment [12], TCCTCATCCGCATTGAAACTGG returned a sensor-assay potency score (higher = more potent) of -1.46.
Regarding TTCGTGATGAGCACTTCAGGGC, the sensor-assay potency score (higher = more potent) in [13] stood at 0.363.
As to TTTTATAGAAACATACCTGACT, the sensor-assay potency score (higher = more potent) in [13] was -0.489.
Take TTGAGATGGAAGTACTTCGCTT: the sensor-assay potency score (higher = more potent) in [14] is -0.344.
For the sequence ACAAACATTGTACCCATCCAAG, in [15], the sensor-assay potency score (higher = more potent) is -1.74.
On the same count and under the same terms, the result for TAATTCCTAAGTCACTCTGTGG reads -1.49.
Take TGGATCTGCAGCAACACTGGGA: the sensor-assay potency score (higher = more potent) in experiment [16] was -0.384.
Still for that read-out and setting: the value for TATCTAGTTCTCTCACACCCAG was -0.809.
TACATGGGAGCTAGCAACCCGG: in experiment [17], the sensor-assay potency score (higher = more potent) is -1.49.
TTAAATTTCAAATTTACACAAA yielded a sensor-assay potency score (higher = more potent) in experiment [16] of -0.919.
Sequence TTTGTACTTGTTCTGGTCCCGG returned a sensor-assay potency score (higher = more potent) in experiment [18] of -0.559.
With TCTTTGTACAGCTCTTCCGCTT, the sensor-assay potency score (higher = more potent) in experiment [18] is -0.542.
TAGGCTTTGGTGCAGCCCGGGA yielded a sensor-assay potency score (higher = more potent) in experiment [19] of -1.12.
As for TTGTACAGCTCTTCCGCTTGTT, in [18], the sensor-assay potency score (higher = more potent) was 0.24.
AAACTTCTTGTCGCAGTCGAGC registered a sensor-assay potency score (higher = more potent) in [19] of -1.65.
Sequence TCGCAGTCGAGCCAGTCGCAGG came in with a sensor-assay potency score (higher = more potent) in [19] of -1.84.
As to ATCTTGGAGAGTGAGCTGCTGC, the sensor-assay potency score (higher = more potent) in [18] was -1.26.
On the same count and under the same terms, the value for TTCTTTGTACAGCTCTTCCGCT was -0.475.
In experiment [19], TATCTGGATGATAGGTTGGGTG returned a sensor-assay potency score (higher = more potent) of -1.33.
Turning to TTCTTTTTGTTGGAGCAGCAGC, in [17], the sensor-assay potency score (higher = more potent) is -0.965.
In the case of TTGGTGTACATCTTGCTGCAGC, the sensor-assay potency score (higher = more potent) in experiment [16] was -0.584.
Consider TAAACTTCTTGTCGCAGTCGAG, for which the sensor-assay potency score (higher = more potent) in experiment [19] was -0.734.
Take TTTCTTTGTACAGCTCTTCCGC: in experiment [18], the sensor-assay potency score (higher = more potent) was -0.28.
As to AAACTCTTCAATCTCCTCCAGG, in experiment [16], the sensor-assay potency score (higher = more potent) is -0.475.
Regarding ATAGGCTTTGGTGCAGCCCGGG, the sensor-assay potency score (higher = more potent) in experiment [19] is -0.764.
As to TTGAGTGACATGGCTCTCTTCA, the sensor-assay potency score (higher = more potent) in experiment [18] was -0.297.
Same read-out and setting: the value for TTGATACTTGTTCTGTTTCAGG was -0.751.
Turning to TATTTTATGTGGATGGACCTAT, the sensor-assay potency score (higher = more potent) in [16] came out at 0.313.
Same read-out and setting: the value for TAGCACTAAAGTTCTGGCCTTG was -0.309.
For the sequence AACTACTTGAAGAGTTTCCTGT, the sensor-assay potency score (higher = more potent) in experiment [17] was 0.126.
In experiment [18], TTGTACTTGTTCTGGTCCCGGT came in with a sensor-assay potency score (higher = more potent) of -0.388.
In turn, TATATTTTTATGAAGGACCAAA registered a sensor-assay potency score (higher = more potent) in experiment [16] of -0.999.
In the case of TATCTGTTGGAGGTGCCTTGGG, the sensor-assay potency score (higher = more potent) in experiment [17] is -0.788.
